Growth inhibition data for 45 compounds are collected here from PubChem BioAssay (NCI).

Each structure is given as a SMILES string. This is part of a sample that, as a whole, favours compounds with a hit. Of some 79,000 tested, about 15% had one in any assay. Values without a mark were called inactive. Calls of active or inactive are those of the source. Rule as the data show it: active = growth inhibition above about 70%; inactive = the rest.

Experiment [1] can be described thus: NCI Yeast Anticancer Drug Screen. Data for the rad50 strain (AID 155).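 Also: 0% = growth of vehicle-only cultures of the same strain.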 As to conditions: S. cerevisiae rad50 strain growth inhibition; at 50.0 µM; active compounds read high. A digest of the protocol: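 DNA repair mutant yeast, compound exposure, growth read-out; inhibition is taken relative to vehicle.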
Experiment [2] can be described thus: NCI Yeast Anticancer Drug Screen. Data for the mec2-1 strain (AID 157). As to conditions: S. cerevisiae mec2-1 strain, at 50.0 µM, active compounds read high. A digest of the protocol:
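Growth inhibition is read against vehicle-treated controls after compound exposure of the mec2-1 yeast strain, which is defective in DNA damage repair or cell cycle control.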

Experiment [3] can be described thus: NCI Yeast Anticancer Drug Screen. Data for the cln2 rad14 strain (AID 165).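 Also: 0% = growth equal to vehicle treated cultures.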 As to conditions: S. cerevisiae cln2 rad14 strain, at 50.0 µM, active compounds read high. A digest of the protocol:
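Growth inhibition, relative to vehicle-treated controls, is the read-out. The test organism is a yeast strain with defined genetic alterations, cln2 rad14.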

Experiment [4] in a line: NCI Yeast Anticancer Drug Screen. Data for the bub3 strain (AID 167). As to conditions: S. cerevisiae bub3 mutant strain, at 50.0 µM, active compounds read high. A digest of the protocol:
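In this screen, a yeast mutant lacking normal mitotic checkpoint function is challenged with compound. Relative growth versus vehicle gives the inhibition value.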

Experiment [5] in a line: NCI Yeast Anticancer Drug Screen. Data for the mlh1 rad18 strain (AID 175). As to conditions: S. cerevisiae mlh1 rad18 strain growth inhibition; at 50.0 µM; active compounds read high. A digest of the protocol: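 Cells of a genetically altered yeast strain, deficient in DNA damage repair, were treated with compound. Their growth was then compared with that of vehicle-treated cultures to give inhibition.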

Experiment [6] is described as follows: NCI Yeast Anticancer Drug Screen. Data for the sgs1 mgt1 strain (AID 161).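 Also: 0% = growth of cultures given vehicle only.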 The note with it: S. cerevisiae sgs1 mgt1 strain, at 50.0 µM, active compounds read high. A digest of the protocol: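 Growth of a repair-deficient yeast mutant was monitored after compound treatment and expressed as inhibition relative to vehicle-treated cultures.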

Consider `COc1c(C)cc2c(C(C)C)c(O)c(O)c(C=O)c2c1O`, for which the growth inhibition in experiment [1] was 86.1% (active); in experiment [2] it was 88.2% (active); in experiment [3], 79% (active); in experiment [4], 80.8% (active); in experiment [5], 76.3% (active).
Taken in the same sequence, the figures for `C=CC12CCC(CC1)n1c(=O)n(C)c(=O)n12` were -8.05%, -11.7%, -34.5%, -18% and -6.8%.
Turning to `CCC(C)OC(=Nc1ccccc1)c1ccccc1` (stereo not drawn), the growth inhibition is -4.05% in experiment [1]; 5.95% in experiment [2]; 15.7% in experiment [3]; -6.7% in experiment [4]; 2.4% in experiment [5].
As for `OC(C/C(=N\Nc1ccccc1)c1ccc(Br)cc1)(C(F)(F)F)C(F)(F)F`, the growth inhibition in experiment [1] was 67.2%; in experiment [2], 97% (active); in experiment [3] it was 85.7% (active); in experiment [4], 44.9%; in experiment [5], 96.5% (active).
On the same counts, the results for `Cc1cccc(-n2c(CC#N)n[nH]c2=S)c1` are 21%, -21.8%, 3.15%, 5.2% and 5.45%.
For the compound `Cc1ccc(CN(C)N=Nc2ccc(C#N)cc2)cc1`, the growth inhibition is 2.55% in experiment [1]; 34.2% in experiment [2]; 12.1% in experiment [3]; 65.3% in experiment [4]; 6.7% in experiment [5].
Regarding `COC(=O)c1cc(-c2ccccc2)c2c(=O)n(-c3ccccc3)[nH]c2n1`, the growth inhibition in experiment [1] was 13.7%; in experiment [2], 7.35%; in experiment [3] it was -10.3%; in experiment [4], -4.55%; in experiment [5], 4.85%.
As for `C=CCc1ccc(OC(=O)Nc2ccc(S(=O)(=O)N(C)C)cc2)c(OC)c1`, the growth inhibition in experiment [1] is 26.6%; in experiment [2], 2%; in experiment [3], 14.6%; in experiment [4], 6.75%; in experiment [5], 19.2%.
For `CC12CCC(Cl)(CC1O)C2(C)C` (stereo not drawn), the growth inhibition in experiment [1] is 1.9%; in experiment [2], 11.6%; in experiment [3] it was 2.05%; in experiment [4], -6.9%; in experiment [5] it was -1.05%.
For `CC(C)NC(=O)C(C(C)C)C(C)(C)C` (stereo not drawn), the growth inhibition is -2.95% in experiment [1], 5.25% in experiment [2], 12.1% in experiment [3] and 9.2% in experiment [4].
Turning to `CC1=C(C(=O)O)C(C)CC(=O)N1` (stereo not drawn), the growth inhibition is 5.15% in experiment [1]; -3.4% in experiment [2]; -12.4% in experiment [3]; 1.2% in experiment [4]; 7.9% in experiment [5].
For the compound `Cc1ccc2c(c1)N=C(Nc1ccccc1)N=S2(C)=O` (stereo not drawn), the growth inhibition is 2.95% in experiment [1]; -18.7% in experiment [2]; -11.7% in experiment [3]; -7.55% in experiment [4]; -41.5% in experiment [5].
`N#CCCC(CC#N)N1CCN(C(CC#N)CCC#N)CC1` (stereo not drawn): the growth inhibition was -33.5% in experiment [1]; -48.9% in experiment [2]; -6.3% in experiment [3]; -13.1% in experiment [4]; -19.4% in experiment [5].
Taken in the same sequence, the figures for `CN(C)c1ccc(C=C2C(=O)OC(C)(C)OC2=O)cc1Br` were 1.55%, -13.8%, 32%, -17.6% and 10.7%.
On the same counts, the results for `c1ccc(C[P+]2(c3ccccc3)c3ccccc3-c3ccccc32)cc1` are -25.9%, -8%, 4.15%, -6.6% and -38.2%.
On to `CCCCCOC(=O)c1cc2ccccc2cc1O`, for which the growth inhibition in experiment [1] was -3%; in experiment [2] it was -8.05%; in experiment [3], -39.6%; in experiment [4], 30.1%; in experiment [5], -7.8%.
For the compound `CCCCCCCC(=O)OC(CC)CCCC` (stereo not drawn), the growth inhibition in experiment [1] was 5.25%; in experiment [2], -9.9%; in experiment [3], 8.35%; in experiment [4], 3.6%; in experiment [5], -1.2%.
Taken in the same sequence, the figures for `COC(=O)NC(=O)CCC(=O)O` were -0.15%, -2.8%, -45.3%, 7% and 12.8%.
Taken in the same sequence, the figures for `CC1(C)CC2=C(SC3C=CC=CC3N2)C(=O)C1C(=O)C(N)=O` (stereo not drawn) were -34.7%, -15%, -3.65%, -23.1% and -33.8%.
Consider `Cc1[nH]c2ccc(-c3ccccc3)cc2c1CC(=O)O`, for which the growth inhibition was 51.5% in experiment [1]; -22.8% in experiment [2]; -5.85% in experiment [3]; 3.35% in experiment [4]; 53.9% in experiment [5].
Regarding `CCCCCCCCCCCCCCCCn1/c(=N\N=O)sc2ccccc21`, the growth inhibition in experiment [1] was -9.65%; in experiment [2], -17.9%; in experiment [3], 11.6%; in experiment [4], -0.4%; in experiment [5], -0.25%.
As for `NC(=O)C(Br)Cc1cccc(Cl)c1` (stereo not drawn), the growth inhibition in experiment [1] was 29.6%; in experiment [2], 11.2%; in experiment [3], 2.05%; in experiment [4] it was 17.9%; in experiment [5], 14.4%.
For `C/C(=C\c1ccc(OCCN2CCOCC2)cc1)c1ccc2c(c1)C(C)(C)CCC2(C)C`, the growth inhibition was -3.2% in experiment [1]; -11.9% in experiment [2]; -4.95% in experiment [3]; -20.6% in experiment [4]; -25.9% in experiment [5].
As to `CC(C)(C)c1c(C#N)nnc2cc(-c3ccccc3)nn12`, the growth inhibition was 7% in experiment [1]; 8.85% in experiment [2]; 25.1% in experiment [3]; -17.3% in experiment [4]; 9.15% in experiment [5].
Taken in the same sequence, the figures for `O=c1[nH]c2cc(Br)c(Br)cc2c2ccc(Br)cc12` were 43%, -3.8%, 1.3%, 5.8% and 5.15%.
Turning to `CCCCCCCCCCCCCCCCc1ccc(CCCC(=O)O)cc1`, the growth inhibition in experiment [1] was -20.8%; in experiment [2] it was -16.2%; in experiment [3], 5.45%; in experiment [4] it was -17.3%; in experiment [5] it was 12.5%.
Consider `COc1ccc2c(c1)c(CO)c(CO)c[n+]2[O-]`, for which the growth inhibition in experiment [1] is 11.7%; in experiment [2], 3.1%; in experiment [3] it was 2.75%; in experiment [4], 11.8%; in experiment [5], 6.15%.
As for `O=C(NC(=S)Nc1ccc(Cl)cc1C(=O)c1ccccc1)c1ccc(Cl)cc1Cl`, the growth inhibition was -32% in experiment [1]; 6.9% in experiment [2]; 74.4% (active) in experiment [3]; -3.05% in experiment [4]; -1.15% in experiment [5].
For the compound `CN=C1c2ccccc2C(=O)c2c1c(O)n(C)c2O`, the growth inhibition in experiment [1] is 3.05%; in experiment [2] it was -8.45%; in experiment [3], 1.4%; in experiment [4], -2.75%; in experiment [5], -1%.
Take `c1ccc2c[n+]3cc4ccccc4cc3cc2c1`: the growth inhibition in experiment [1] was 30.9%; in experiment [2] it was 23.4%; in experiment [3] it was 31.3%; in experiment [4] it was 33%; in experiment [5], 56.1%.
In the case of `COc1ccc(C(=O)Nc2ccn(CCOC(=O)c3ccc(OC)cc3)c(=O)n2)cc1`, the growth inhibition was -25.9% in experiment [1]; 16.9% in experiment [2]; -4% in experiment [3]; 2.8% in experiment [4]; -3.55% in experiment [5].
On the same counts, the results for `COc1cc(=O)n(-c2ccccc2)nc1C#N` are 2.25%, -0.7%, -46.1%, 8.85% and -1.2%.
On to `CCCCCCCCCCCCOc1ccc(Br)cc1`, for which the growth inhibition in experiment [1] was 11.4%; in experiment [2], 9.25%; in experiment [3], -23.4%; in experiment [4], -13.4%; in experiment [5] it was 8.7%.
With `O=c1[nH]cnc2c1ncn2CCCCO`, the growth inhibition was -0.15% in experiment [1]; -5.25% in experiment [2]; 2.7% in experiment [3]; -0.05% in experiment [4]; 10.4% in experiment [5].
Taken in the same sequence, the figures for `CCCCCCC(C)Oc1ccccc1Cl` (stereo not drawn) were 5.35%, -11.5%, -23.9%, 6.4% and -20.6%.
Consider `NC1C(=O)Nc2ccccc21` (stereo not drawn), for which the growth inhibition in experiment [1] was 1.85%; in experiment [2], 5.95%; in experiment [3] it was -1.05%; in experiment [4], 8.35%; in experiment [5], 4.95%.
Consider `CCCCN1C(=O)C(NC(C)=O)C1COC(C)(C)C` (stereo not drawn), for which the growth inhibition is -21.9% in experiment [1], -5.2% in experiment [2], -28.1% in experiment [4] and -35.5% in experiment [5].
Consider `Cc1ccc2[nH]c(=S)[nH]c(=S)c2c1`, for which the growth inhibition in experiment [1] was 19.9%; in experiment [2], 5%; in experiment [3] it was -19.8%; in experiment [4], -33.2%; in experiment [5] it was 36%.
On to `COc1cccc(/C=C2\SC(=S)N(/C=C3\C(=O)Oc4ccccc4C3=O)C2=O)c1O`, for which the growth inhibition is 12.2% in experiment [1]; 40.1% in experiment [2]; 50.6% in experiment [3]; 12.8% in experiment [4]; 23.6% in experiment [5].
Take `CC(=O)C(CCCCCCCCCCC(C(C)=O)C(C)=O)C(C)=O`: the growth inhibition was -9.3% in experiment [1]; -2.75% in experiment [2]; -38.6% in experiment [3]; -6% in experiment [4]; -10.2% in experiment [5].
Regarding `O=C1OC(=O)C2C1C1CCC2C1(c1ccccc1)c1ccccc1` (stereo not drawn), the growth inhibition in experiment [1] was 22.5%; in experiment [6], 31.4%; in experiment [3] it was -4.7%; in experiment [4] it was -0.05%; in experiment [5], -2.85%.
Regarding `C[N+](C)(C)CCOC(=O)c1ccccc1CCl`, the growth inhibition in experiment [1] is 19.8%; in experiment [6], 31.6%; in experiment [3] it was 50.1%; in experiment [4], 97.3% (active); in experiment [5] it was -17.1%.
For `O=S1(=O)CS(=O)(=O)OCCO1`, the growth inhibition in experiment [1] was 26.2%; in experiment [6], 14.7%; in experiment [3], 31.9%; in experiment [4], 10.7%; in experiment [5] it was 16.8%.
Consider `C=CCOC(=O)NC(CCC(N)=O)C(=O)O` (stereo not drawn), for which the growth inhibition was 19.7% in experiment [1]; 14.7% in experiment [6]; 9.5% in experiment [3]; -1% in experiment [4]; 16.3% in experiment [5].
Taken in the same sequence, the figures for `CCCCOC(OCCCC)C(C)(C)CN(C)C` were 14.9%, 13.4%, 17.9%, 7.15% and 19.1%.
